Where “and” joins values, the source holds several entries; their conditions need not be identical. Identical values can stand only once. Unmarked numbers belong to inactive results. Results filed as inconclusive are left out. Calls of active or inactive are those of the source. Calls follow the shape of the full dose curve.

The target of test [1] is Acetylcholinesterase (Homo sapiens) (UniProt P22303). Kind of test: Acetylcholinesterase (AChE) small molecule antagonists: colormetric cell-based qHTS assay (AID 1347395). Also: nearly all actives have a fitted effect of over 30% in size. Put shortly: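 SH-SY5Y cells; cpd 30 min 37 C; + DTNB/acetylthiocholine, 90 min 37 C; colorimetric thiocholine read; qHTS.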
Chain of Acetylcholinesterase (Homo sapiens) (P22303 whole entry, looked up): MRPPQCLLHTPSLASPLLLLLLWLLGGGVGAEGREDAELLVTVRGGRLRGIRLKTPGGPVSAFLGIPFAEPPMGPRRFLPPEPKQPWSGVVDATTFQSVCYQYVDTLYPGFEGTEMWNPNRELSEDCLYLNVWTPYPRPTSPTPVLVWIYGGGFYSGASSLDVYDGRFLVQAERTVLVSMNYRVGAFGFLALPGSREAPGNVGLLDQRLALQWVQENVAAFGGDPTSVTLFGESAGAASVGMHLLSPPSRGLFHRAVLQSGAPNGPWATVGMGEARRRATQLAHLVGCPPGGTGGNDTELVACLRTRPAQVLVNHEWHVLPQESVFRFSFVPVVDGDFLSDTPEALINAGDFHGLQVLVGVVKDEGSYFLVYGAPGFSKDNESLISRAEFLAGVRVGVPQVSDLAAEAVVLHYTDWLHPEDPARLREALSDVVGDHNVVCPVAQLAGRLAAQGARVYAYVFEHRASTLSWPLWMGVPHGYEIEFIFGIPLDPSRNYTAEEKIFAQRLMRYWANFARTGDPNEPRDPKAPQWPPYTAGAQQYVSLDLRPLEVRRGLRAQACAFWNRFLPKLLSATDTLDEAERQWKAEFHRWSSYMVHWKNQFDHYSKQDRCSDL
A general note: In qHTS, concentration-response curves come from the screen itself.

The target is the same in test [2]. Kind of test: Acetylcholinesterase (AChE) small molecule antagonists: enzyme-based qHTS assay (AID 1347397). Also: nearly all actives have a fitted effect of over 55% in size. Also: potency is read from the fitted curve at half-maximal effect. As to conditions: Potency: AChE enzyme activity inhibition; outcome: AChE enzyme activity inhibition. In a few lines: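 Absorbance-based detection of thiocholine with DTNB served as the read-out. Recombinant human AChE was exposed to compound for 30 min at RT before a 10 min RT incubation with acetylthiocholine.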

The target is the same in test [3]. Kind of test: Acetylcholinesterase (AChE) small molecule antagonists: fluorescence cell-based qHTS assay (AID 1347398). Also: nearly all actives have a fitted effect of over 50% in size. Also: potency is read from the fitted curve at half-maximal effect. Conditions: Potency: AChE activity; outcome: AChE activity. In a few lines:
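Fluorimetric cell-based assay: intact SH-SY5Y cells, 30 min compound preincubation at 37 C, acetylthiocholine substrate with thiol probe Thiolite Green, 40 min RT development, fluorescence 490/520 nm.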

Test [4] has the same target. Kind of test: Acetylcholinesterase (AChE) small molecule antagonists: enzyme-based qHTS assay with human liver microsomes (AID 1347399). Also: nearly all actives have a fitted effect of over 60% in size. Conditions: Potency: qHTS inhibition; outcome: qHTS inhibition. In a few lines: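 Recombinant human AChE (50 mU/mL in the enzyme mix) and human liver microsomes (0.25 mg/mL final) were preincubated with compound and NADPH (0.25 mg/mL final) for 30 min at 37 C. Acetylthiocholine/DTNB was then added; thiocholine was read colorimetrically after 10 min at room temperature.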
% is scaled to controls: 0 for no effect and ±100 for the full control effect.

For `Cc1ccc(C(=O)O)cc1[N+](=O)[O-]`, the Potency entry in test [1], in test [2], in test [3] and in test [4] was “inactive” in each case.

For `CC1(C)O[C@@H]2[C@@H](CO[C@@]3(COS(N)(=O)=O)OC(C)(C)O[C@@H]23)O1`, the Potency entry in test [1], in test [2], in test [3] and in test [4] was “inactive” throughout.

Regarding `CO[Si](CCCn1c(=O)n(CCC[Si](OC)(OC)OC)c(=O)n(CCC[Si](OC)(OC)OC)c1=O)(OC)OC`, the Potency result in test [1], in test [2], in test [3] and in test [4] was “inactive” in each case.

Turning to `COC(=O)C(C)O` (stereo not given), the Potency entry in test [1], in test [2], in test [3] and in test [4] was “inactive” in each case.

As to `Cc1c(N(C)C)c(=O)n(-c2ccccc2)n1C`, the Potency entry in test [1], in test [2], in test [3] and in test [4] was “inactive” each time.

Consider `C/C(CC(C)C)=N\O`, for which the Potency entry in test [1], in test [2], in test [3] and in test [4] was “inactive” each time.

Turning to `O=C(O)c1ccc(Cl)cc1Cl`, the Potency entry in test [1], in test [2], in test [3] and in test [4] was “inactive” each time.

Take `CCCN1C=CN(C)C1`: the Potency result in test [1], in test [2], in test [3] and in test [4] was “inactive” throughout.

In the case of `Nc1cccc(N)n1`, the Potency entry in test [1], in test [2], in test [3] and in test [4] was “inactive” each time.

Regarding `CCCCCCCCCCCCCCCC[N+](C)(C)Cc1ccccc1`, the Potency entry in test [1] and in test [4] was “inactive” each time. Moreover, the Potency in test [2] is 82.2 µM (active) and 32.3 µM (active) and 38.9 µM (active); in test [3], 46.2 µM (active) and 57.4 µM (active).

`CC(C)CCCCCOC(=O)CS`: the Potency result in test [1], in test [2], in test [3] and in test [4] was “inactive” in each case.

On to `C[C@]12CCC(=O)C=C1[C@@H]1C[C@@H]1[C@H]1[C@@H]3[C@@H]4C[C@@H]4[C@@]4(CCC(=O)O4)[C@@]3(C)CC[C@@H]12`, for which the Potency result in test [1], in test [2], in test [3] and in test [4] was “inactive” each time.

For `CC1(C)C(=O)N(Br)C(=O)N1Br`, the Potency entry in test [1], in test [2], in test [3] and in test [4] was “inactive” each time.

As to `Cc1ccccc1OCC(=O)O`, the Potency result in test [1], in test [2], in test [3] and in test [4] was “inactive” in each case.

As for `COc1cc(/C=C/C(=O)O[C@H]2CC[C@]34C[C@]35CC[C@]3(C)[C@@H]([C@H](C)CCC=C(C)C)CC[C@@]3(C)[C@@H]5CC[C@H]4C2(C)C)ccc1O`, the Potency result in test [1], in test [2], in test [3] and in test [4] was “inactive” in each case.

In the case of `Nc1cc(=O)[nH]c(N)n1`, the Potency result in test [1], in test [2], in test [3] and in test [4] was “inactive” each time.

`Cc1c(OCC(F)(F)F)ccnc1CS(=O)c1nc2ccccc2[nH]1` (stereo not given): the Potency entry in test [1], in test [2], in test [3] and in test [4] was “inactive” each time.

As for `O=S(=O)(O)c1ccc(O)c2ncccc12`, the Potency entry in test [1], in test [2], in test [3] and in test [4] was “inactive” each time.

`CC(C)OC(=O)c1ccccc1`: the Potency result in test [1], in test [2], in test [3] and in test [4] was “inactive” each time.

For `C=CCNCC=C`, the Potency result in test [1], in test [2], in test [3] and in test [4] was “inactive” in each case.

`OC1CCCc2ccccc21` (stereo not given): the Potency entry in test [1], in test [2], in test [3] and in test [4] was “inactive” in each case.

Consider `C[C@H]1C[C@@H](O)CC(C)(C)C1`, for which the Potency entry in test [1], in test [2], in test [3] and in test [4] was “inactive” in each case.

Consider `CCCOc1ccccc1-c1nc2n[nH]nc2c(=O)[nH]1`, for which the Potency result in test [1], in test [2], in test [3] and in test [4] was “inactive” throughout.

For the molecule `CC(C)(C)NCC(O)c1cc(O)cc(O)c1` (stereo not given), the Potency result in test [1], in test [2], in test [3] and in test [4] was “inactive” each time.

As for `CN1CCN(c2c(F)cc3c(=O)c(C(=O)O)cn4c3c2OCN4C)CC1`, the activity, negative = inhibition in test [1] was 1.67% [at 23.6 µM]. For the same molecule, the figures for the activity change, negative = inhibition in test [2], in test [3] and in test [4] were 0.0377% [at 23.6 µM], 5.01% [at 23.8 µM] and -0.167% [at 23.6 µM], respectively.

For `O=c1c2ccccc2oc2ccccc12`, the Potency entry in test [1], in test [2], in test [3] and in test [4] was “inactive” in each case.

On to `COc1cc(C(=S)N2CCOCC2)cc(OC)c1OC`, for which the Potency entry in test [1], in test [2], in test [3] and in test [4] was “inactive” in each case.

As to `O=C1CCCc2c(O)cccc21`, the Potency entry in test [1], in test [2], in test [3] and in test [4] was “inactive” throughout.

On to `CC(C)c1ccccc1N`, for which the Potency result in test [1], in test [2], in test [3] and in test [4] was “inactive” each time.

For `C/C=C/c1ccc(OCC)c(O)c1`, the Potency result in test [1], in test [2], in test [3] and in test [4] was “inactive” throughout.

As for `Nc1ncn([C@H]2C[C@H](O)[C@@H](CO)O2)c(=O)n1`, the Potency result in test [1], in test [2], in test [3] and in test [4] was “inactive” throughout.

For the molecule `CN(C)CCOCCN(C)C`, the Potency entry in test [1], in test [2], in test [3] and in test [4] was “inactive” throughout.

For the molecule `CCOc1ccc(N=Nc2ccc(/C=C/c3ccc(N=Nc4ccc(OCC)cc4)cc3S(=O)(=O)O)c(S(=O)(=O)O)c2)cc1`, the Potency result in test [1], in test [2], in test [3] and in test [4] was “inactive” throughout.

Turning to `CC(C)c1ccc2cc(C(C)C)ccc2c1`, the Potency result in test [1], in test [2], in test [3] and in test [4] was “inactive” throughout.

With `CCCCCCCCn1sc(Cl)c(Cl)c1=O`, the Potency entry in test [1], in test [2], in test [3] and in test [4] was “inactive” throughout.

Consider `NS(=O)(=O)c1ccccc1OC(F)(F)F`, for which the Potency entry in test [1], in test [2], in test [3] and in test [4] was “inactive” throughout.

For the molecule `CCN(O)CC`, the Potency result in test [1], in test [2], in test [3] and in test [4] was “inactive” each time.

As for `Nc1ccc(Cl)c(N)c1`, the Potency entry in test [1], in test [2], in test [3] and in test [4] was “inactive” in each case.

Consider `C=CCNC(N)=S`, for which the Potency result in test [1], in test [2], in test [3] and in test [4] was “inactive” in each case.

As to `CN(C)CCc1c[nH]c2ccc(C[C@H]3COC(=O)N3)cc12`, the Potency entry in test [1], in test [2], in test [3] and in test [4] was “inactive” each time.

Regarding `CN1C(CCl)Nc2cc(Cl)c(S(N)(=O)=O)cc2S1(=O)=O` (stereo not given), the Potency result in test [1], in test [2], in test [3] and in test [4] was “inactive” each time.

For `O=C(CCCCCCCCC#CI)Oc1ccccc1`, the Potency result in test [1], in test [2], in test [3] and in test [4] was “inactive” throughout.

For `ClCCOCCOCCCl`, the Potency result in test [1], in test [2], in test [3] and in test [4] was “inactive” each time.

Regarding `Cc1cccc(C)c1OCC(=O)N[C@@H](Cc1ccccc1)[C@@H](O)C[C@H](Cc1ccccc1)NC(=O)[C@H](C(C)C)N1CCCNC1=O`, the Potency result in test [1], in test [2], in test [3] and in test [4] was “inactive” each time.

With `O=S1(=O)c2cccc3cccc(c23)N1CCCN1CCN(c2ccc(F)cc2)CC1`, the Potency entry in test [1], in test [2], in test [3] and in test [4] was “inactive” in each case.

In the case of `CC(=O)c1ccc2ccccc2c1`, the Potency result in test [1], in test [2], in test [3] and in test [4] was “inactive” in each case.

For the molecule `CN(C)c1ccc(C(c2ccccc2)c2ccc(N(C)C)cc2)cc1`, the Potency entry in test [1], in test [2], in test [3] and in test [4] was “inactive” in each case.

Consider `CC(O)C(CO)C(C)O` (stereo not given), for which the Potency result in test [1], in test [2], in test [3] and in test [4] was “inactive” each time.

For the molecule `CCOC(=O)C(O)c1ccccc1` (stereo not given), the Potency entry in test [1], in test [2], in test [3] and in test [4] was “inactive” each time.

`CCCCOCCOCCOC(=O)CCCCC(=O)OCCOCCOCCCC`: the Potency result in test [1], in test [2], in test [3] and in test [4] was “inactive” throughout.

`CCCC(=O)OCC(COC(=O)CCC)OC(=O)CCC`: the Potency result in test [1], in test [2], in test [3] and in test [4] was “inactive” each time.

`O=C(O)c1ccc(OCCN2CCCCC2)cc1`: the Potency entry in test [1], in test [2], in test [3] and in test [4] was “inactive” in each case.

For the molecule `O=C(O)c1ccc2cc(O)ccc2c1`, the Potency result in test [1], in test [2], in test [3] and in test [4] was “inactive” each time.

As to `O=Cc1ccc(Cl)cc1`, the Potency entry in test [1], in test [2], in test [3] and in test [4] was “inactive” throughout.

On to `O=C1C=CC(=O)O1`, for which the Potency result in test [1], in test [2], in test [3] and in test [4] was “inactive” throughout.

On to `ClC/C=C/CCl`, for which the Potency entry in test [1], in test [2], in test [3] and in test [4] was “inactive” in each case.

Turning to `O=[N+]([O-])c1ccc(CCO)cc1`, the Potency result in test [1], in test [2], in test [3] and in test [4] was “inactive” each time.

Turning to `CCOc1ccc(NC(C)=O)cc1N`, the Potency result in test [1], in test [2], in test [3] and in test [4] was “inactive” each time.

With `CCC(C)(CCCC(C)C)OC(C)=O` (stereo not given), the Potency entry in test [1], in test [2], in test [3] and in test [4] was “inactive” in each case.

On to `CC[C@H]1OC(=O)[C@H](C)[C@@H](O[C@H]2C[C@@](C)(OC)[C@@H](O)[C@H](C)O2)[C@H](C)[C@@H](O[C@@H]2O[C@H](C)C[C@H](N(C)C)[C@H]2O)[C@](C)(O)C[C@@H](C)/C(=N\OCOCCOC)[C@H](C)[C@@H](O)[C@]1(C)O`, for which the Potency entry in test [1], in test [2], in test [3] and in test [4] was “inactive” throughout.

For the origin of these results see PubChem BioAssay (Tox21).
